An excerpt weighted towards active compounds, which were near 4.6% of everything screened.
hgDAF12 agonist: activates the H. glycines DAF-12 receptor ligand-binding domain | HEK293 GAL4-hgDAF12 UAS-luciferase reporter, agonist luminescence; normalized to butyrate control | activation, % at 6.8 µM | 1.8% of 370,000 active;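 active = activation above a cutoff set at the mean of all screened compounds plus 3 SD, cut at about 10% in these data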;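 note: 0% = DMSO wells and 100% = sodium butyrate wells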
DAX1 inh-1: inhibitors of DAX1 repression of SF-1 activated StAR promoter. 1.1% of 370,000 active. inhibition, % at 6.8 µM. HEK293T StAR-luciferase reporter, SF-1/DAX-1 repression relief;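 active = inhibition above the mean over all tested compounds plus 3 SD, cut at about 3.6% in these data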;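 note: 0% = DAX-1 cells with DMSO and 100% = cells lacking DAX-1 with DMSO; higher inhibition means more luminescence from relief of DAX-1 repression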
DAX1 inh-2: inhibits human nuclear receptor DAX1. HEK293 Gal4-DAX1 luciferase reporter, luminescence. inhibition, % at 6.75 µM. 0.99% of 340,000 active. AID 504766;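 active = inhibition above the mean over all tested compounds plus 3 SD, cut at about 4.2% in these data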;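 note: 0% = DAX1-transfected cells with DMSO and 100% = empty-vector control cells with DMSO; inhibition shows as a rise in luminescence from relieved DAX1 repression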
Target sequence (P51843 207-470 limits assumed): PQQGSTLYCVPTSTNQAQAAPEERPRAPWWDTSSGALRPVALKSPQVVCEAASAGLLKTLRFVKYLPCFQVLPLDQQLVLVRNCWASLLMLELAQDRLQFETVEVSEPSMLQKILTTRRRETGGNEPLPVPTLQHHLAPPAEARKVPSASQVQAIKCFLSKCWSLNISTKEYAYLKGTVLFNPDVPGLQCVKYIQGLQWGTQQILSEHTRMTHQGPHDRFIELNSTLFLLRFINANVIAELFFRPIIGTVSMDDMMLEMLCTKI
Wee1 degr inh: inhibitors of human Wee1 degradation. AID 1321. 1.2% of 220,000 active. P30291. HeLa Luc-Wee1K328M stability, luciferase luminescence; 100% = proteasome inhibitor MG132 effect. reporter increase, % at 5 µM;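 active = activation above the mean of all tested compounds plus 3 SD, set per screening run, cut at about 8.8% in these data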;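 note: cells exposed to compound for 20 h before luminescence read; 0% = DMSO alone and 100% = MG132 at 30 µM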
hcDAF12 agonist: H. contortus DAF-12 activation, primary screen; activation, % at 6.8 µM; 1.4% of 370,000 active; HEK293 hcDAF-12 lit1-tk-luc reporter, luminescence; 0% DMSO, 100% Δ7-dafachronic acid;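 active = activation above the mean of all tested compounds plus 3 SD, cut at about 5.5% in these data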;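 note: 100% = response to 3 µM Δ7-dafachronic acid high control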
ssDAF12 agonist: S. stercoralis DAF-12 activation, primary screen. activation, % at 6.8 µM. HEK293 ssDAF-12/GRIP1 lit1-tk-luc reporter, luminescence; % of 3 µM dafachronic acid response. 1% of 370,000 active;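 active = activation above the mean over all tested compounds plus 3 SD, cut at about 0.9% in these data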;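 note: 0% = DMSO-only wells and 100% = 3 µM delta7-dafachronic acid wells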
hgDAF12 conf: hgDAF-12 agonism, confirmation assay; shares compounds with hgDAF12 agonist; HEK293 GAL4-hgDAF12 luciferase reporter, agonist mode; percent of butyrate response; activation, % at 6.8 µM; 80% of 3,300 active; AID 743050;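 active = mean activation over triplicate wells above the hit cutoff derived from the earlier primary screen, cut at about 11% in these data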;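 note: 0% = DMSO low control and 100% = 2 mM sodium butyrate high control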
LXR ag 2: activates human LXR-beta, counter-screen for DAF-12 agonists; shares compounds with hgDAF12 agonist; HEK293 Gal4-LXR luciferase reporter, 24 h; activation, % at 6.8 µM; 3,300 tested, under 10 active; AID 743051;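 active = mean activation of the triplicate above a set limit carried over from the primary screen, none filed active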
Target sequence (P55055 whole entry, looked up, the tested form may be a part): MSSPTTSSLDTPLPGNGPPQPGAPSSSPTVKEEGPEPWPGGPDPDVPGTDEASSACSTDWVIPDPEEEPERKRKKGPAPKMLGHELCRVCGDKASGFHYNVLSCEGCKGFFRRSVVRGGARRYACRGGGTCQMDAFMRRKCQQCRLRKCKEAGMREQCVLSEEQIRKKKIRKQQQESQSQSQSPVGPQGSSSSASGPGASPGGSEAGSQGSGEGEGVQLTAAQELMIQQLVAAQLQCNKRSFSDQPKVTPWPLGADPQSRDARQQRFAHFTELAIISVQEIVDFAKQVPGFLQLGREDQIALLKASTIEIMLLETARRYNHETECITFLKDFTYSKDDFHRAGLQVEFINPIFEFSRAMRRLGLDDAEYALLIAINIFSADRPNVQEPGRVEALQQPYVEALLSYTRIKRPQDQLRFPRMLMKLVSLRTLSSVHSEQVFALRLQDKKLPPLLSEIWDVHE
* = called active by the depositor; · = no result shown.

SMILES	hgDAF12 agonist	DAX1 inh-1	DAX1 inh-2	Wee1 degr inh	hcDAF12 agonist	ssDAF12 agonist	hgDAF12 conf	LXR ag 2
CCCCn1nnnc1C(c1ccccc1)N1CCN(c2cccc(C(F)(F)F)n2)CC1 (centres undefined)	0.6	-1.5	·	·	0.0	-1.0	·	·
Clc1ccc(-c2nnc(-c3ccccc3)o2)c(Cl)c1	16.0*	4.0*	0.8	-0.1	4.6	0.1	16.5*	1.0
O=C(NCCc1c[nH]c2ccccc12)c1ccc([N+](=O)[O-])cc1	2.6	0.2	1.2	-0.5	2.5	0.1	·	·
CCCCCCCCN1C(=O)[C@@H](CC(=O)N2CCOCC2)C[C@@]2(C(=O)OC)C1=C[C@H](C1CCCC1)O[C@@H]2C	0.0	1.2	·	·	-1.4	-1.1	·	·
C/C(N)=C(/C#N)C(=O)CSc1nnc(-c2ccc3c(c2)OCO3)o1	18.5*	5.9*	1.8	1.4	6.0*	1.0*	12.2*	0.8
Cc1ccc(SCc2nc3ccccc3[nH]2)cc1	13.8*	1.6	2.6	-1.5	1.0	-1.1	11.5*	0.5
O=[N+]([O-])c1ccc(N/N=C/c2c[nH]c3ccccc23)cc1	-1.1	-1.9	-0.7	-1.6	-3.0	-1.4	·	·
Cc1ccc(SCCN2CCC(C)CCC2=O)cc1 (centres undefined)	14.4*	1.8	1.8	·	3.5	0.2	17.3*	0.6
COc1ccc(NC(=O)c2cc3ccccc3[nH]2)cc1	17.0*	2.3	6.1*	·	2.2	0.3	12.8*	0.7
CCCNC(=O)c1cccc(COc2ccccc2OC)c1	16.6*	2.4	-2.3	0.5	0.9	-0.3	14.2*	0.5
Nc1ccccc1C(=O)NN=Cc1cccc([N+](=O)[O-])c1	24.7*	4.3*	·	·	2.7	0.5	15.3*	0.6
O=C(c1ccc(Cl)cc1)c1coc2ccc(O)cc12	17.5*	3.5	3.2	-0.6	3.1	-0.1	18.4*	1.0
N#CC(CCc1ccccc1[N+](=O)[O-])(CCc1ccccc1[N+](=O)[O-])C(N)=O	-2.1	-1.1	0.2	·	-0.3	-0.9	·	·
COc1cc(C(=O)Nc2cc(S(C)(=O)=O)ccc2Cl)ccc1OCC(=O)N1CCOCC1	1.5	0.9	0.5	·	0.6	-0.8	·	·
O=C(NC(=O)c1ccccc1)Nc1ccccn1	-1.1	1.6	-4.2	·	-0.7	-0.8	·	·
c1ccc2[nH]c(NCc3ccc4c(c3)OCO4)nc2c1	13.6*	2.6	1.4	1.0	2.9	-1.0	9.8	0.5
COc1ccc(CCNC(=O)c2cnn(-c3ccccc3)c2N)cc1OC	-1.7	-1.1	·	·	-2.1	-1.1	·	·
CC(COc1ccc(C#N)c(F)c1)CN1CCC(C(O)(c2ccccc2)c2ccccc2)CC1 (centres undefined)	4.0	-1.2	·	·	-2.6	-1.1	·	·
O=C(Nc1ccc(N2CCCCCC2)cc1)c1ccccc1Cl	17.1*	1.1	2.5	4.8	1.5	0.7	18.7*	0.5
O=C(COc1ccccc1Br)Nc1ccc2c(c1)OCCCO2	15.3*	1.8	3.6	·	4.3	0.3	14.2*	0.8
CCC(=O)Nc1nc(N)n(-c2ccccc2)n1	0.6	-1.2	-0.5	1.6	-2.5	-0.7	·	·
O=C(NC1CC2CCC(C1)N2Cc1ccccc1)c1ccccc1Cl (centres undefined)	2.2	0.3	2.6	·	-0.2	-0.9	·	·
Cc1ccc2nc(-c3ccc(NC(=O)CSc4nnc(-c5cc(C)[nH]n5)n4N)cc3)sc2c1	13.5*	4.4*	·	·	1.4	-0.1	11.5*	0.6
COc1c(C)cc(C(O)c2ncc(-c3ccccc3C(F)(F)F)[nH]2)cc1C (centres undefined)	-2.1	-1.0	·	·	-0.1	-2.0	·	·
NNC(=O)c1cccc(COc2ccc(Br)cc2)c1	18.8*	3.7*	-4.1	-2.3	4.2	-0.5	21.7*	0.8
SMILES	hgDAF12 agonist	DAX1 inh-1	DAX1 inh-2	Wee1 degr inh	hcDAF12 agonist	ssDAF12 agonist	hgDAF12 conf	LXR ag 2
Cc1ccccc1C(=O)Nc1cc(S(=O)(=O)N2CCOCC2)ccc1N1CCN(C)CC1	-1.7	-2.3	1.5	·	-0.8	-0.8	·	·
Fc1cccc2sc(Nc3nc4cc5c(cc4s3)OCO5)nc12	15.9*	3.2	0.7	1.0	6.3*	1.1*	13.6*	0.6
CCOC(=O)c1ccc(S(=O)(=O)N2CCN(Cc3cc4c(cc3O)OCO4)CC2)cc1	2.0	-0.3	-0.5	·	-2.3	-1.1	·	·
S=C(NCCCN1CCOCC1)Nc1ccc(-c2nc3ccccc3[nH]2)cc1	1.7	-2.0	0.5	0.2	-1.9	-1.7	·	·
O=C(Nc1ccccc1C(=O)Nc1ccccc1)c1ccccc1Br	-1.0	-0.6	0.2	·	-0.3	-0.5	·	·
CC(NC(=O)c1cc2c(=O)n(C)c3ccccc3c2n1C)c1ccc2c(c1)OCCO2 (centres undefined)	17.4*	0.5	-0.1	-1.7	-1.3	-0.6	-4.1	0.0
CCOC(=O)N(O)c1ccc(C=Cc2ccccc2)cc1	3.2	-2.2	-0.7	·	0.9	-2.0	·	·
O=C(CSc1nn(-c2ccccc2)c(=S)s1)Nc1ncccn1	-0.2	0.7	1.9	1.8	-1.6	-1.1	·	·
NC(=O)c1ccc(NC(=O)CSc2nnc(-c3ccc4c(c3)OCO4)o2)cc1	0.3	1.0	2.2	·	1.0	-0.7	·	·
COC(=O)C1C(=O)c2c([nH]c(C(=O)OC3CCCCC3)c2C)CC1C (centres undefined)	14.9*	2.5	5.3*	-0.1	1.2	0.2	11.9*	0.5
CCOc1ccc2nc(NC(=O)CCC(=O)c3cccs3)sc2c1	13.3*	1.4	3.0	-1.6	4.7	-0.2	14.8*	0.6
Cc1cccc(CN2CCN(C3CN(Cc4cn(Cc5ccccc5C(F)(F)F)nn4)S(=O)(=O)C3)CC2)c1 (centres undefined)	-1.2	-1.7	·	·	-3.2	-1.3	·	·
Brc1ccc(-c2csc(N3CCOCC3)n2)cc1	19.3*	4.1*	7.5*	4.6	3.3	0.3	11.2*	0.6
O=C(Nc1ccc(Cl)cc1C(F)(F)F)c1ccccc1Cl	3.7	-0.1	-0.2	-0.7	-2.7	-0.7	·	·
Cc1ccc(C2=N/C(=C\N(C)C)C(=O)O2)cc1	15.4*	0.5	1.2	-0.3	0.2	-1.2	9.7	0.3
C/C(=N\Nc1nncc2ccccc12)c1cccc(OC(F)F)c1	18.1*	1.9	-2.2	·	6.1*	0.6	20.3*	1.1
O=C(/C=C/c1ccccc1[N+](=O)[O-])Nc1ccccc1	17.6*	4.0*	6.7*	-2.4	5.5	0.2	16.2*	0.7
Cc1cc(C)n2nc(C(=O)Nc3nccs3)nc2n1	17.2*	1.5	1.7	1.3	3.6	0.2	11.8*	0.5
COc1cc(/C=N/NC(=O)CCC(=O)Nc2ccc(F)cc2)ccc1O	23.9*	-0.3	0.6	·	0.2	-1.2	-0.4	0.1
O=C(CC(Nc1ccc(Cl)cc1)C(=O)O)c1ccccc1 (centres undefined)	14.4*	3.5	0.9	-0.8	4.4	1.2*	20.0*	1.0

Screening results: PubChem BioAssay, The Scripps Research Institute Molecular Screening Center
